Compound activity from PubChem.
Mtb betalactam: beta-lactam sensitization of Mtb H37Rv, H37Rv. M. tuberculosis H37Rv growth with meropenem, percent inhibition. inhibition, % at 25 µM. hit rate 0.27% among 330,000; call rule not given here;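 further: growth measured after seven days incubation then overnight dye step; 0% = bacteria only wells and 100% = bacteria with antibiotic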
Rv3671c inh: Rv3671c serine protease inhibitors, primary screen, biochemical, fluorescence polarization, M. tuberculosis H37Rv; P9WHR9; inhibition, % at 5.96 µM; hit rate 0.048% among 320,000; in the data active means inhibition above about 38%;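 further: extracellular domain of Rv3671c used as enzyme; 0% = enzyme with DMSO and 100% = no enzyme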
RecA splice inh: Mtb RecA intein splicing inhibitors, primary screen, biochemical, fluorescence, HTS; cell-free RecA intein splicing; inhibition, % (test concentration not listed); hit rate 0.75% among 290,000; AID 2221, 2009; in the data active means inhibition above about 30%;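 further: 0% = vehicle wells and 100% = reference inhibitor control wells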
UGM FP inh: M. tuberculosis UGM enzyme inhibitors, primary screen, biochemical, fluorescence polarization, single point; AID 504406, 2011; hit rate 0.06% among 320,000; purified UGM, fluorescence polarization probe displacement; UDP-galactopyranose mutase (Mycobacterium tuberculosis (strain ATCC 25618 / H37Rv)), …; inhibition, % at 10 µM; in the data active means inhibition above about 10%, passing the limit was not always enough
Target sequence (P9WIQ1 whole entry, looked up): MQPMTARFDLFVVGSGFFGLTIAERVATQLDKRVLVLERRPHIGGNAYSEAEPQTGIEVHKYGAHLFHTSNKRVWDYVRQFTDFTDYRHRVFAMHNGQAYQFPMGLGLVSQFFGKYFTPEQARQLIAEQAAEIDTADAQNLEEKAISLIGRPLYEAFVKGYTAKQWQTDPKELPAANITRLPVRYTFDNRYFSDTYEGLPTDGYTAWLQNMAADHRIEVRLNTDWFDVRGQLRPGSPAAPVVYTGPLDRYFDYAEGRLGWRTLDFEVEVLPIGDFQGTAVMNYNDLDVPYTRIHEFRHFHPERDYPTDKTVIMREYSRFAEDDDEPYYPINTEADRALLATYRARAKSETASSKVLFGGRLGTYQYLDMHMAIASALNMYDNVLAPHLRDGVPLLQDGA
FBA Mtb inh: Mtb FBA enzyme inhibitors, primary screen, biochemical, fluorescence, strain H37Rv. Fructose-bisphosphate aldolase (Mycobacterium tuberculosis (strain ATCC 25618 / H37Rv)), …. purified M. tuberculosis FBA, fluorescence read-out. inhibition, % at 1 µM. hit rate 2.3% among 360,000. AID 588726, 2011;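 further: 0% = vehicle and 100% = reference inhibitor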
GDH-TPI counter-1: GDH-TPI coupling enzyme inhibitors, primary screen, artefact control for M. tuberculosis FBA inhibitor project, biochemical, absorbance, full deck; GDH-TPI coupled enzyme counterscreen, NADH absorbance; inhibition, % at 4.8 µM; hit rate 1.2% among 360,000; AID 588335, 2011; in the data active means inhibition above about 30%;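 further: 0% = DMSO wells and 100% = wells lacking the enzyme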
GFP chromophore: counter-screen: blocks GFP chromophore formation, dose response, counter-screen, biochemical, fluorescence, homogeneous. EC50, µM. shares compounds with RecA splice inh. cell-free GFP chromophore formation. hit rate 83% among 2,100; call rule not given here
Rv3671c cf: Rv3671c serine protease inhibitors, retest, confirmation, biochemical, fluorescence polarization, M. tuberculosis H37Rv. shares compounds with Rv3671c inh. inhibition, % at 5.96 µM. hit rate 40% among 140. AID 2761, 2010; in the data active means inhibition above about 38%
DNA intercalat: DNA intercalation detected by acridine orange polarization counter-screen | hit rate 60% among 35 | AID 463198 | shares compounds with UGM FP inh | acridine orange-DNA binding, fluorescence polarization | AC50, µM;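 active means fitted AC50 no greater than ten times the top concentration tested, cut at about 17 µM in these data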
Mtb FBA confirm: M. tuberculosis aldolase blockers, biochemical, fluorescence, strain H37Rv, confirmation | hit rate 78% among 5,600 | inhibition, % at 1 µM | shares compounds with FBA Mtb inh | purified M. tuberculosis FBA, fluorescence read-out;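 further: 0% = vehicle wells and 100% = reference inhibitor wells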
GDH-TPI counter-2: GDH-TPI coupling enzyme inhibitors, artefact control for M. tuberculosis FBA inhibitor project, biochemical, fluorescence, high throughput; shares compounds with FBA Mtb inh; GDH-TPI coupled enzyme counterscreen; inhibition, % at 1 µM; hit rate 81% among 5,600; in the data active means inhibition above about 10%
* hit, by the source's call; x = no result shown; + = active, no number. Rows were chosen to be rich in hits. Some 4% of all compounds tested hit in one or more screens of this group. Unless noted, no stated cut-off is given here; in the data, active means inhibition above about 27%; inactive means the rest.

SMILES	Mtb betalactam	Rv3671c inh	RecA splice inh	UGM FP inh	FBA Mtb inh	GDH-TPI counter-1	GFP chromophore	Rv3671c cf	others
CCN(CC(=O)Nc1c(F)cccc1F)C(=O)CCc1nc2sc3c(c2c(=O)[nH]1)CCCC3	0	-4	1	x	1	2	x	x
COc1ccccc1N/N=C/c1c(CO)cnc(C)c1O	1	1	-3	0	13	20	x	x
Cc1nc(SCc2nc3c(O)cccc3[nH]2)c2oc3ccccc3c2n1	2	0	x	-4	1	-2	x	x
O=c1[nH]c(N2CCOCC2)cc2ccccc12	-11	-108	69*	3	45*	0	24*	x	Mtb FBA confirm=144*;GDH-TPI counter-2=100*
COc1ccc2nc3cc(Cl)ccc3c(Nc3cc(C(C)C)c(O)cc3C)c2c1	100	40*	73*	1	-4	5	0.75*	46*
COC(=O)C(NC(=O)c1ccccc1)=C(C)C	-4	1	-2	1	2	6	x	x
C[C@H]1CN([C@@H](C)CO)C(=O)CCCn2nncc2CO[C@H]1CN(C)C(=O)Nc1cccc(Oc2ccccn2)c1	x	x	x	x	-1	4	x	x
NC(=S)c1cc2cc(Br)ccc2oc1=O	3	2	1	-1	-1	5	x	x
COc1ccc(-c2cc(=O)[nH][nH]2)cc1OC	-7	-156	99*	-2	3	3	0.97*	x
CC(NC(=O)c1ccc(C(C)(C)C)cc1)C(c1cccs1)N1CCOCC1 (stereo unspecified)	4	3	1	-3	-1	-6	x	x
COc1cc(F)cc(-c2ccc3c(c2)c(-c2cccs2)c(-c2cc(OC)cc(OC)c2)n3C)c1	2	0	x	-3	2	22	x	x
CC(=O)Nc1cccc(N)c1	-3	-4	x	1	0	8	x	x	DNA intercalat=>35
CNc1ccc2nc3ccccc3[n+](C)c2c1	99	107*	45*	2	-1	-9	17*	82*
CCOc1ccccc1C(=O)OC(C)C(=O)Nc1ccc(S(=O)(=O)N2CCCC2)cc1 (stereo unspecified)	2	-6	x	-1	2	-6	x	x
CCOc1ccccc1Oc1coc2cc(OC(=O)c3ccco3)ccc2c1=O	5	-7	33*	3	32*	19	>38	x	Mtb FBA confirm=29*;GDH-TPI counter-2=21*
CC(=O)Nc1cccc(C)c1	-2	2	x	-1	0	3	x	x
COc1ccc(Br)c(Cn2c(C)c(C(=O)NCc3cccc([N+](=O)[O-])c3)sc2=O)c1	x	x	x	x	1	0	x	x
COC(=O)c1ccccc1-c1c2ccc(=N)cc-2oc2cc(N)ccc12	39	166*	x	138*	-6	5	x	164*
O=c1c2ccccc2[se]n1-c1ccccc1	49	40*	-1	x	-2	84*	x	41*
COc1cccc(CSc2nc3ccncc3[nH]2)c1	4	183*	-4	-5	0	3	x	-1
CC(=O)N(CCc1ccccc1)Cc1cc2ccc(C)c(C)c2[nH]c1=O	0	-5	0	3	9	19	x	x
Cc1onc(-c2ccccc2)c1-c1nc2ccccc2c(=O)o1	10	49*	32*	4	0	6	2.3*	62*
CCc1cccc(CC)c1C(OC(C)=O)c1cccnc1 (stereo unspecified)	-4	7	4	-1	2	1	x	x
COc1ccc2noc3c2c1C(=O)c1ccccc1-3	64	6	60*	84*	-11	3	10*	x	DNA intercalat=3.1*
Nc1ccc(/C=C/C(=O)c2ccco2)cc1	82	-7	-2	-2	-9	6	x	x
SMILES	Mtb betalactam	Rv3671c inh	RecA splice inh	UGM FP inh	FBA Mtb inh	GDH-TPI counter-1	GFP chromophore	Rv3671c cf	others
COCCn1c(N)c(C(=O)NCc2cccs2)c2nc3ccccc3nc21	6	-84	62*	1	101*	-11	>38	x	Mtb FBA confirm=116*;GDH-TPI counter-2=77*
CCCCCCN1CCN(C2CN(Cc3ccc([N+](=O)[O-])cc3)S(=O)(=O)C2)CC1 (stereo unspecified)	x	x	x	x	-2	3	x	x
O=C(O)C1Nc2c(O)cc(Cl)c([N+](=O)[O-])c2C2C=CCC12 (stereo unspecified)	7	49*	43*	1	-8	10	13*	18
Cc1oc2cc([N+](=O)[O-])c(O)c([N+](=O)[O-])c2c1C(=O)c1ccc(Cl)cc1	-4	-3	37*	2	72*	31*	22*	x	Mtb FBA confirm=14;GDH-TPI counter-2=13*
CC(C)Sc1nnc(NC(=O)c2ccco2)s1	-5	-10	-1	-1	-6	5	x	x
O=C(CSC1=NCCS1)Nc1nc2ccccc2s1	8	-3	28	2	4	13	x	x
CCCn1nc([N+](=O)[O-])c(C(C#N)c2nc3ccccc3s2)c(Cl)c1=O (stereo unspecified)	59	40*	81*	1	-10	21	6.1*	31
COc1cccc(N=Cc2c(O)n(-c3cccc(C)n3)c(=O)c3ccccc23)c1	0	2	0	-1	4	4	x	x
COc1ccccc1CNC(=O)CN1C(=O)NC2(CCCC2)C1=O	2	7	x	0	1	3	x	x
Nc1ccc(O)c2c1C(=O)c1ccccc1C2=O	3	56*	42*	4	-1	2	x	38*
COc1ccc(N2CCN(C(=O)C(=O)c3c(C)[nH]c4ccccc34)CC2)cc1	5	-5	-1	2	1	13	x	x
CCOC(=O)c1ccc(NC(=O)Cn2ncc(Cl)c(Cl)c2=O)cc1	100	-17	62*	-2	1	7	13*	x
O=C(Nc1nc(-c2ccccc2)cs1)c1ccccc1NS(=O)(=O)c1ccc(F)cc1	1	-49	35*	0	37*	2	28*	x	Mtb FBA confirm=+;GDH-TPI counter-2=+
C[n+]1c2ccccc2nc2ccc(NCCO)cc21	99	43*	64*	0	3	11	12*	42*
